Pf growth 96h: Primary qHTS for delayed death inhibitors of the malarial parasite plastid, 96 hour incubation. P. falciparum luciferase reporter growth, 96 h. Potency, µM (doses to about 28.7 µM), usual class: inhibitors. 320,000 compounds, 6.9% hits
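P. falciparum expressing integrated firefly luciferase, in erythrocytes at 2% hematocrit, 0.05% parasitemia, incubated with compounds 96 h at 37 C, 5% CO2. Growth inhibition read as loss of luminescence; two-generation exposure targets delayed-death apicoplast inhibitors.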
SARS PLpro yeast: qHTS of Yeast-based Assay for SARS-CoV PLP. S. cerevisiae expressing SARS-CoV PLpro, growth rescue. Potency, µM (doses to about 32.9 µM), usual class: activators. 330,000 compounds, 0.19% hits; calls by dose curve; note: nearly all actives have a fitted effect of over 55% in size
Pf growth 48h: Primary qHTS for delayed death inhibitors of the malarial parasite plastid, 48 hour incubation; P. falciparum luciferase growth in erythrocytes, 48 h; Potency, µM (highest dose often 28.7 µM), most hits filed as inhibitors; 310,000 compounds, 5.9% hits
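First compound was added to culture medium, then infected red cells at 0.1% parasitemia and 2% hematocrit (final). After incubation at 37 C under 5% CO2, luciferase detection reagent was dispensed and light output recorded.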
NS1 inh: qHTS Assay for Inhibitors of Influenza NS1 Protein Function | 270,000 compounds, 0.4% hits | Potency, µM (top dose mostly 46.1 µM) | AID 2326, 2010; calls by dose curve; note: actives are rising curves; nearly all actives have a fitted effect of over 50% in size
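S. cerevisiae expressing influenza A NS1, grown in glucose, washed, then diluted 1:100 into pH 6.0 -URA galactose medium with 23 nl compound. Growth recovery read as OD600; NS1-free strain serves as control.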
Cycloheximide cs: Cycloheximide Counterscreen for Small Molecule Inhibitors of Shiga Toxin. cell reporter, cycloheximide protein synthesis inhibition counterscreen. max response, %. 300,000 compounds, 12% hits; in the data active = max response mostly above about 13%, no sharp cut-off; inactive = mostly below about 14%; note: read at 38.3 µM for the half of the compounds with a filed dose
Shiga toxin inh: A qHTS for Small Molecule Inhibitors of Shiga Toxin; Vero cells, Shiga toxin protein synthesis inhibition reporter; inhibition, % at 38.7 µM; 290,000 compounds, 9.2% hits; AID 2315, 2010; in the data active = inhibition mostly above about 28%, no sharp cut-off; inactive = mostly below about 43%
A number is an active result; i = inactive; ? = inconclusive; nt = no result given; + = active, no number; [ ] = dose if it differs, or a comment. An excerpt weighted towards active compounds, which were near 21% of everything screened. Unless noted, calls come from the whole dose curve; as a rule, active = well fitted inhibition curve with a large enough effect; inconclusive = small, poorly fitted or top-dose-only effect, or another doubt; inactive = no such curve, though single readings can be large or run the other way.

SMILES | Pf growth 96h | SARS PLpro yeast | Pf growth 48h | NS1 inh | Cycloheximide cs | Shiga toxin inh
CC(=O)N1N=C(c2ccccc2)CC1c1cn(C)c2ccccc12 (centres undefined) | i | i | i | i | 52 | 115
COc1ccc(C2/C=C\CN(C(=O)C3CCCC3)[C@H](Cc3ccccc3)C(=O)N2Cc2ccc(F)cc2)cc1 (some centres undefined) | 10.4µM | i | 8.28µM | i | i | i
Cc1noc(C)c1COc1ccc(C(=O)NNC(=O)c2ccccc2O)cc1 | ? | i | i | nt | nt | nt
CN(C)/C=C1\N=C(c2ccc(Cl)cc2Cl)OC1=O | nt | i | nt | i | 20.8 | i
CCc1nn(CC(=O)N2CCN(c3ccc(F)cc3)CC2)c(=O)c2cc3occc3n12 | i | i | i | i | i | i
COc1ccc(-c2nc3cccc(C)n3c2NCC2CCCO2)cc1O (centres undefined) | i | i | i | i | 8.1 | 46
O=C(O)c1ccc(S(=O)(=O)NC2CCCCCC2)cc1 | 12µM | i | i | i | i | i
Cc1ccccc1N(CC(=O)Nc1ccc(S(=O)(=O)N2CCOCC2)cc1)S(C)(=O)=O | ? | i | ? | i | i | i
COc1ccc(N=Cc2cc3c(cc2O)OC(N)=C(C#N)C3c2ccccc2)cc1 (centres undefined) | i | ? | i | i | 10.7 | i
O=C(CC1C(=O)NCCN1Cc1cccc(F)c1)NCCCCCN1CCOCC1 (centres undefined) | i | i | i | i | i | i
CC1=C(C(=O)OCC(Br)(Br)Br)C(c2ccc(Br)cc2)NC(=O)N1CCCC(=O)O (centres undefined) | i | i | i | i | i | i
COc1ccc(CN2CCCC(C(=O)Nc3cccc(-n4cccn4)c3)C2)c(F)c1 (centres undefined) | i | i | ? | i | i | i
O=C(ONc1ccc(N=NC(=O)c2ccccc2O)cc1)c1ccccc1 | i | i | i | i | i | i
Cc1ccc(C(=O)N/C(=C\c2ccc(-c3ccccc3[N+](=O)[O-])o2)C(=O)NCCN(C)C)cc1 | ? | i | 1.5µM | i | 13 | i
O=C(/C=C/c1ccccc1)NCCC1=CCCCC1 | i | i | i | i | 38.3 | 39.5
Cc1cccc2cc(CN(Cc3ccccc3)C(=O)c3cccc(F)c3)c(Cl)nc12 | ? | i | i | i | i | i
COC(=O)c1sc(NC(=O)c2ccncc2)nc1C | i | i | i | i | i | i
Cc1noc(/C=C/c2cccs2)c1S(=O)(=O)N1CCC(C(=O)NCCCN2CCCC(C)C2)CC1 (centres undefined) | i | i | ? | nt | i | i
Cc1nnc(SCCn2c(N3CCC(Cc4ccccc4)CC3)nc3c2c(=O)[nH]c(=O)n3C)s1 | 9.3µM | i | ? | i | i | i
Cc1cccc(-n2nnc(C(=O)NCc3ccccc3)c2N)c1 | i | i | i | i | 12 | i
Cc1ccc(CN(Cc2cccnc2)C(=O)CN2C(=O)COc3ccccc32)o1 | i | i | i | i | i | i
COc1ccc(-c2cn(-c3ccccc3)nc2CO)cc1 | i | i | i | i | 37 | 111
Cc1csc(NC(=O)CSCC(=O)Nc2ccccc2)n1 | nt | i | i | i | i | i
Cc1cccc(NC(=O)Nc2ccc(F)cc2)n1 | i | i | i | i | i | 63
COc1cc(SC)ccc1C(=O)NCCCOC(C)C | ? | i | i | i | 13.0 | i
SMILES | Pf growth 96h | SARS PLpro yeast | Pf growth 48h | NS1 inh | Cycloheximide cs | Shiga toxin inh
Cn1c(CCn2ccccc2=O)nc2cc(NC(=O)COc3ccccc3)ccc21 | 10.4µM | i | i | i | 29.4 | i
COc1cc([C@@H]2CC=C(C(=O)O)[C@H](c3ccccc3)N2S(=O)(=O)c2ccc(C)cc2)cc(OC)c1OC | 8.3µM | i | 3.3µM | nt | nt | nt
O=C(NC1CCCCCCC1)c1c(O)c2ccccc2[nH]c1=O | ? | i | ? | i | 15.9 | 47.0
O=C(Nc1nc2ccsc2c(=O)s1)c1ccc(F)cc1 | i | i | i | i | 45 | 81
Cc1cccc(-c2nc(CS(=O)CC(=O)N3CCN(C)CC3)c(C)o2)c1 (centres undefined) | 7.38µM | i | nt | ? | i | i
CCn1c(/C=C/Nc2ccccc2)[n+](CC)c2ccc(Cl)cc21 | 8.28µM | i | ? | i | i | i
CN(CC(=O)Nc1c(Cl)cccc1Cl)C(=O)c1cccn1C | i | i | i | i | i | i
O=C1N=C(N2CCN(c3ccccc3)CC2)S/C1=C\c1cn[nH]c1-c1ccccc1 | 4.15µM | i | ? | i | i | i
